Test results published in PubChem BioAssay.
Activity calls are given as the source filed them.

How the values were obtained:
[1] = test system: PRMT1 (protein arginine N-methyltransferase 1); assay: small molecules binding arginine methyltransferase PRMT1 – biochemical, small-molecule microarray, 635 nm fluorescence, primary screen (AID 1088); settings: higher = more signal;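 note: binding of Prmt1 protein to compounds spotted on small-molecule microarray slides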
[2] = growth effects on S. cerevisiae YJM789 – YJM789 clinical isolate, OD600, 24 h, basal, primary screen (AID 1089); settings: higher = more signal, called active from +8 up or from −8 down;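 note: growth of clinical yeast isolate S. cerevisiae YJM 789 seeded 1000 cells per well; test concentration not given here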
[3] = S. pombe growth modifiers, basal conditions – strain 972, OD600, 24 h, no modulator, primary screen (AID 1090);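 note: basal condition with compound alone and no growth modifier present; test concentration not given here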; settings: S. pombe 972 growth, higher = more signal, called active from +8 up or from −8 down
[4] = budding yeast growth modifiers under rapamycin – strain BY4716, OD600, 96 h, primary screen (AID 1091); note: test concentration not given here; settings: S. cerevisiae BY4716 + rapamycin, higher = more signal, called active from +8 up or from −8 down
[5] = biological target: Torsin-1A-interacting protein 2 (Homo sapiens) (UniProt Q8NFQ8); assay: small molecules binding lysate-expressed LULL1 – cell lysate, human LULL1 lysate, 635/667 nm fluorescence, primary screen (AID 1092); settings: small-molecule microarray, hLULL1 lysate binding, 635 nm fluorescence; higher = more signal;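 note: probe is lysate of COS7 cells overexpressing human LULL1; score merges per-feature 667 nm fluorescence with signal-to-noise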
Torsin-1A-interacting protein 2 (Homo sapiens), sequence (Q8NFQ8 whole entry, looked up): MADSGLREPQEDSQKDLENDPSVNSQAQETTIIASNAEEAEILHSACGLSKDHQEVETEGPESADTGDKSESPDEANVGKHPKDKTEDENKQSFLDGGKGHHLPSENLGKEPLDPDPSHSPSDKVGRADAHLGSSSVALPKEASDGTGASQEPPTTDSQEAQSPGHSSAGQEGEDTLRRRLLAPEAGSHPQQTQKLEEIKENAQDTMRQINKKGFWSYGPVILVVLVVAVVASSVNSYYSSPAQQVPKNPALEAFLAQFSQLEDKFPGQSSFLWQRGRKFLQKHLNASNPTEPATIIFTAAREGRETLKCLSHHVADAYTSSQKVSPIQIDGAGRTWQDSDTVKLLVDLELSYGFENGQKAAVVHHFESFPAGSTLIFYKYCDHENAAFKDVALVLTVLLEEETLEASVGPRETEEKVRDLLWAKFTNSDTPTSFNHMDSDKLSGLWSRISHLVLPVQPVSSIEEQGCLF

[6] = optical density change of DRC41 E. coli – strain DRC41, OD650, 24 h, E. coli filamentation project, primary screen (AID 1093);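 note: MC1000 strain lacking acrAB efflux and sulA so SOS filamentation is blocked; test concentration not given here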; settings: E. coli DRC41 growth, higher = more signal, called active from +8 up or from −8 down
[7] = probe aLefty2 binding to arrayed compounds – biochemical, biotinylated probe, 635/667 nm fluorescence, primary screen (AID 1094); settings: small-molecule microarray, higher = more signal;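 note: score merges spot fluorescence near 667 nm with spot signal-to-noise ratio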
[8] = test system: Noggin (protein binding on small-molecule microarray); assay: small molecules binding Noggin protein – biochemical, 635/667 nm fluorescence, primary screen (AID 1095); settings: 635 nm fluorescence, higher = more signal;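 note: score merges 667 nm feature fluorescence with signal to noise over triplicate slides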
[9] = biological target: Neurogenic locus notch homolog protein 3 (Homo sapiens) (UniProt Q9UM47); assay: small molecules binding NOTCH3 protein – biochemical, 635/667 nm fluorescence, primary screen (AID 1096); settings: small-molecule microarray, 635 nm fluorescence, higher = more signal
Neurogenic locus notch homolog protein 3 (Homo sapiens), sequence (Q9UM47 whole entry, looked up): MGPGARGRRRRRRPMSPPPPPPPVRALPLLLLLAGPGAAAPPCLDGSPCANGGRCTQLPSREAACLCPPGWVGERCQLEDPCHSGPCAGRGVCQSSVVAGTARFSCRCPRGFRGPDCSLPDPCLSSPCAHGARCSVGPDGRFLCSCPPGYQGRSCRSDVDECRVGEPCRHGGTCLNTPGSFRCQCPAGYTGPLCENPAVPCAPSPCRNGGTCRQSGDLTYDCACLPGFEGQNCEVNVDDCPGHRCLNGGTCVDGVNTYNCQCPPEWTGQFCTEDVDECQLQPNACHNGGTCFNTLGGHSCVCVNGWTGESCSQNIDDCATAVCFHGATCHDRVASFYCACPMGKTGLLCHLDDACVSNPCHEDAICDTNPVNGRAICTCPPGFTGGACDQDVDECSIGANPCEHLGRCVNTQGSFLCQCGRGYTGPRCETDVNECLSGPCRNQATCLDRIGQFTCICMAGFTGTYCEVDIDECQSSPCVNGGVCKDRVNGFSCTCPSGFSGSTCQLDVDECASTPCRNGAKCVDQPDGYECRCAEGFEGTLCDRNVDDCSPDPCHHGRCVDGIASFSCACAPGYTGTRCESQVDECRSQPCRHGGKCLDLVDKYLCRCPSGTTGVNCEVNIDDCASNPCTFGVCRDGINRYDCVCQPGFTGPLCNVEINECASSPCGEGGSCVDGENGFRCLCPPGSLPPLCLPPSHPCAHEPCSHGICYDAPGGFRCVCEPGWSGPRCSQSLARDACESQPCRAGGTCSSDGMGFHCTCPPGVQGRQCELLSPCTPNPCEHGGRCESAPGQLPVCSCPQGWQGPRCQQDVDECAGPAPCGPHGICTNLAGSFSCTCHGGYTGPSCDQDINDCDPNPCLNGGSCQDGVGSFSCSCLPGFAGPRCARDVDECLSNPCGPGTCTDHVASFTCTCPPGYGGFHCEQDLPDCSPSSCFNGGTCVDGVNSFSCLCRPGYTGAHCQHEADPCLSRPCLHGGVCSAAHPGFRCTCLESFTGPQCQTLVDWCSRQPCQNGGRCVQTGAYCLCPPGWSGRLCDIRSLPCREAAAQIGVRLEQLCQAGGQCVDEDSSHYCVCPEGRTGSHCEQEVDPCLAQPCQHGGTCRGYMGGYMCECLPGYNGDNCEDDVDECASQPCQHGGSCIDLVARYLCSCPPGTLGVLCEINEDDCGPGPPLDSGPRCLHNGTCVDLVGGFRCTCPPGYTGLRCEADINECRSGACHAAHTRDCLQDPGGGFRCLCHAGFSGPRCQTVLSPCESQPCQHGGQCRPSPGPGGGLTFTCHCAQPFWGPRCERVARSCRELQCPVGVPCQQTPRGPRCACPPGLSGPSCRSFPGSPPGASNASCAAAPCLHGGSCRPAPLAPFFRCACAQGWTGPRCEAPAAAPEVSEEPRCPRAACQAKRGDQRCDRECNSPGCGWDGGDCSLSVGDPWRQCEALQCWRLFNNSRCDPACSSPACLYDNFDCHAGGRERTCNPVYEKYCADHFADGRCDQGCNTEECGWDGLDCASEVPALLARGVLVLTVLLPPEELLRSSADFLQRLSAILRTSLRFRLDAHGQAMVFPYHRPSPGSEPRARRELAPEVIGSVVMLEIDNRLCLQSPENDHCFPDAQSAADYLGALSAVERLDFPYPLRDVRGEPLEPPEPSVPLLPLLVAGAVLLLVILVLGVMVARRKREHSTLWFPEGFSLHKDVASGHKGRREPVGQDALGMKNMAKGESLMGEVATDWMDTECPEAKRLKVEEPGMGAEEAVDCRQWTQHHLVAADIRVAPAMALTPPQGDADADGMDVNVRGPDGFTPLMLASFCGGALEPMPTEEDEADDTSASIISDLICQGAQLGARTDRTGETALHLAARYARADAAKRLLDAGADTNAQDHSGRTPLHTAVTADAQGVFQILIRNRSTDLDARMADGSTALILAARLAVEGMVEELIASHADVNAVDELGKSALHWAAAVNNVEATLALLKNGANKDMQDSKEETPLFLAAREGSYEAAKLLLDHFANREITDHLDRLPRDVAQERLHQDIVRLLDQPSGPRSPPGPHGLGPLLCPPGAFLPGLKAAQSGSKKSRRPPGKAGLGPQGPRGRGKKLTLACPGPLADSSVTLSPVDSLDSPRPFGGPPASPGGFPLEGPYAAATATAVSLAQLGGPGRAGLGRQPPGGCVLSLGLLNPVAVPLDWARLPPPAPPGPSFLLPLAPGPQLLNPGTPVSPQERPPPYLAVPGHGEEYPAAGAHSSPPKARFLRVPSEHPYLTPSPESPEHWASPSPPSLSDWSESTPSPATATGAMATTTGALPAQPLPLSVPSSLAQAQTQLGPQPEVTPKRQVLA

[10] = probe aEGFR binding to arrayed compounds – biochemical, biotinylated probe, 635/667 nm fluorescence, primary screen (AID 1097); settings: small-molecule microarray, higher = more signal;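 note: probe is a biotinylated anti-EGFR antibody binding compounds printed on slides; score combines fluorescence near 667 nm and signal to noise of each spot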

SMILES	composite z-score [1]	z-score [2]	z-score [3]	z-score [4]	composite z-score [5]	z-score [6]	composite z-score [7]	composite z-score [8]	composite z-score [9]	composite z-score [10]
COC(=O)[C@@]1(Cc2ccc(F)cc2)[C@H]2c3cc(C(=O)N(C)C)n(Cc4ccc(Cl)c(C(F)(F)F)c4)c3C[C@H]2CN1C(=O)c1ccccc1	1.31	0.44 (inactive)	1.29 (inactive)	1.69 (inactive)	3.62	-0.824 (inactive)	0.395	-0.602	1.02	0.231
O=C1O[C@H](c2ccccc2)[C@H](c2ccccc2)N2[C@H]1[C@@H](C(=O)N1CCCCCCC1)[C@]1(C(=O)Nc3ccc(C#CC4=CCCCC4)cc31)[C@H]2c1ccc(OCCO)cc1	1.53	0.42 (inactive)	-2.08 (inactive)	2.79 (inactive)	3.7	2.64 (inactive)	1.72	1.72	1.02	1.07
COC(=O)C(CC#Cc1ccc2c(c1)[C@]1(C(=O)N2)[C@H](C(=O)Nc2nc3ccccc3s2)[C@H]2C(=O)O[C@H](c3ccccc3)[C@H](c3ccccc3)N2[C@@H]1c1ccc(O)cc1)C(=O)OC	1.55	0.424 (inactive)	0.301 (inactive)	0.746 (inactive)	2.82	-1.05 (inactive)	-0.0258	0.709	1.03	0.221
C[C@H]1NC(=O)[C@@]23C(=O)N[C@@H](Cc4ccccc4)C2[C@H](C)[C@@]2(C)O[C@H]2C3/C=C/C/C=C\CNC(=O)[C@@H]2CCCN2C1=O (stereo not given in full)	-0.0905	-0.185 (inactive)	-0.769 (inactive)	-1.52 (inactive)	0.697	0.1 (inactive)	-0.166	1.15	1.01	-0.139
COc1cc2c(cc1OC)CN(C(=O)[C@H]1[C@@H]3C(=O)O[C@@H](c4ccccc4)[C@@H](c4ccccc4)N3[C@@H](c3ccc(O)cc3)[C@]13C(=O)Nc1ccccc13)CC2	1.27	1.16 (inactive)	0.536 (inactive)	1.74 (inactive)	2.32	-0.204 (inactive)	-0.139	0.0366	0.518	-0.191
[N-]=[N+]=Nc1ccccc1[C@@H]1OC(c2ccc(OCCCO)cc2)=N[C@]1(CCS(=O)(=O)c1ccccc1)C(N)=O	1.55	0.193 (inactive)	-1.36 (inactive)	0.199 (inactive)	3.64	0.743 (inactive)	0.588	0.561	0.91	0.122
C=C[C@H](CO)NS(=O)(=O)c1ccc(Br)cc1	-0.0224	0.198 (inactive)	-1.53 (inactive)	-0.135 (inactive)	0.676	1.29 (inactive)	0.0467	0.19	-0.342	-0.0302
CCOC(=O)C1=C[C@@H](C(C)(C)C)N(S(=O)(=O)c2ccc(C)cc2)[C@H]1c1ccc(F)cc1	1.5	0.518 (inactive)	1.95 (inactive)	1.92 (inactive)	3.07	-1.02 (inactive)	-0.0341	0.989	1.07	-0.0004
COCCOC(=O)N1C(=O)[C@@]2(c3cc(C#CCCO)ccc31)[C@H](C(=O)N1CCCCCCC1)[C@H]1C(=O)O[C@H](c3ccccc3)[C@H](c3ccccc3)N1[C@@H]2c1ccc(OCCO)cc1	1.51	1.33 (inactive)	1.3 (inactive)	2.08 (inactive)	3.52	0.584 (inactive)	1.53	1.55	0.93	1.04
CC(C)C[C@@H]1NC(=O)[C@@H]2C[C@H](C(=O)NCc3ccc(F)cc3)[C@H](c3cccc(OCCO)c3)N2C1=O	1.38	-1.84 (inactive)	-0.161 (inactive)	-0.425 (inactive)	2.14	1.64 (inactive)	-0.0674	0.572	0.552	-0.147
Cc1ccc(S[C@]2(C(=O)NCCCN(C)C)CC(=O)N(Cc3cc(C(F)(F)F)cc(C(F)(F)F)c3)[C@@H]2c2ccc(CO)cc2)cc1	0.383	-1.15 (inactive)	-0.79 (inactive)	-0.497 (inactive)	0.923	-0.356 (inactive)	-0.0478	-0.768	-1.5	-0.113
CNS(=O)(=O)c1ccc(C)cc1	1.14	-2.29 (inactive)	-2.38 (inactive)	-0.719 (inactive)	0.283	2.55 (inactive)	-0.165	1.19	0.629	-0.101
CN(C)CCCC[C@@H]1NC(=O)[C@@H]2C[C@H](C(=O)NCCCCCCN)[C@H](c3cccc(OCCO)c3)N2C1=O	1.53	-0.968 (inactive)	-4.9 (inactive)	-0.883 (inactive)	3.25	0.26 (inactive)	1.03	0.612	0.395	0.54
C=C(CCCC)C(=O)CC[C@@H](OC(=O)c1ccccc1-c1ccccc1C(=O)O)c1ccc(OCCO)cc1	1.53	-0.848 (inactive)	-1.57 (inactive)	-1.2 (inactive)	0.259	0.502 (inactive)	-0.0272	0.931	0.462	-0.0767
NCCCCCNC(=O)[C@@H]1C[C@@H]2C(=O)N[C@@H](Cc3ccccc3)C(=O)N2[C@@H]1c1ccc(O)cc1	1.31	-0.247 (inactive)	-0.448 (inactive)	-0.367 (inactive)	1.66	-0.811 (inactive)	-0.0717	0.923	0.452	0.0381
O=C1[C@@]23C=C(Br)[C@H](C[C@@H]2CCOC3)[C@@]12CO2	-0.414	0.24 (inactive)	-2.31 (inactive)	-0.582 (inactive)	0.102	-0.0015 (inactive)	-0.217	0.721	0.372	0.0372
C=CCC(OC(C)=O)[C@@H]1[C@@H](N(Cc2cccc3ccccc23)C(=O)c2ccc(-c3ccccc3)cc2)c2cc(OCCCO)ccc2N1C(=O)c1ccc2ccccc2c1 (stereo not given in full)	0.833	-0.226 (inactive)	0.435 (inactive)	0.009 (inactive)	1.76	-0.601 (inactive)	-0.0174	0.251	0.643	-0.0578
COc1ccc(C(=O)Nc2ccc(CN3C(=O)[C@]4(O[C@H](CCO)[C@@H]([Si](C)(C)c5ccc(OC)cc5)[C@@H]4C)c4ccccc43)cc2)cc1	1.47	-0.0534 (inactive)	-12.2 (active)	1.62 (inactive)	2.17	-0.324 (inactive)	0.0412	0.827	1.13	-0.183
C=CCC(OC(C)=O)[C@@H]1[C@@H](N(Cc2ccc(-c3ccccc3)cc2)C(=O)Cc2ccc(OC)cc2)c2cc(OCCCO)ccc2N1C(=O)Cc1ccc2ccccc2c1 (stereo not given in full)	-0.137	-0.74 (inactive)	-0.619 (inactive)	-0.238 (inactive)	1.09	-0.263 (inactive)	-0.153	-0.688	-0.0042	-0.177
CCOC(=O)C[C@H]1[C@H](OC(=O)c2ccc(C(=O)c3ccccc3)cc2)[C@@H](NC(=O)CC(C)C)c2cc(OCCCO)ccc2N1C(=O)c1ccc2ccccc2n1	1.48	1.09 (inactive)	0.606 (inactive)	0.607 (inactive)	1.99	0.995 (inactive)	0.106	0.693	1.13	-0.0565
COC(=O)C(CC#Cc1ccc2c(c1)[C@]1(C(=O)N2)[C@H](C(=O)Nc2nc3ccccc3s2)[C@H]2C(=O)O[C@H](c3ccccc3)[C@H](c3ccccc3)N2[C@@H]1c1ccccc1OCCO)C(=O)OC	1.55	1.35 (inactive)	1.12 (inactive)	1.39 (inactive)	2.69	-0.404 (inactive)	0.0293	0.485	1.08	-0.0244
O=C(CS)NCCCCCCNC(=O)[C@@H]1C[C@@H]2C(=O)N[C@@H](Cc3ccccc3)C(=O)N2[C@@H]1c1cccc(OCCO)c1	1.54	-0.485 (inactive)	0.279 (inactive)	0.211 (inactive)	2.92	-1.21 (inactive)	0.0747	0.988	1.04	0.122
CC(C)(C)OC(=O)CC[C@]1(C(=O)N2CCOCC2)N=C(c2ccc(OCCCO)cc2)O[C@H]1c1ccccc1N=[N+]=[N-]	1.28	-0.54 (inactive)	-0.496 (inactive)	-0.531 (inactive)	3.25	1.57 (inactive)	0.124	0.356	0.671	0.0552
C=C(C)[C@@H]1CC=C(C(O)C2C=CC3C(=O)N(C)C(=O)C3N2Nc2ccccc2)CC1 (stereo not given in full)	1.12	0.821 (inactive)	-0.329 (inactive)	1.92 (inactive)	1.16	-1.03 (inactive)	0.118	0.728	1.08	0.0044
Cc1ccccc1C(O)C1C=CC2C(=O)N(c3ccccc3)C(=O)C2N1Nc1ccc(C(C)C)cc1 (stereo not given)	1.13	1.38 (inactive)	0.0135 (inactive)	0.798 (inactive)	2.3	-1.89 (inactive)	-0.0675	-0.0693	1.07	0.0461
COc1cc(COC(C)=O)ccc1OC(C)=O	0.491	-2.59 (inactive)	-3.73 (inactive)	-0.724 (inactive)	0.418	3.13 (inactive)	1.07	0.373	0.279	0.643
O=C1C[C@]2(c3ccc([N+](=O)[O-])cc3)C(=O)N(CC(F)(F)F)c3cc(CO)ccc3[C@H]2N1C1CCCCC1	0.137	0.926 (inactive)	-0.378 (inactive)	-1.03 (inactive)	-0.0451	0.685 (inactive)	-0.216	-0.425	-1.41	-0.201
CC1(C)[C@@H]2CC(C(O)C3C=CC4C(=O)N(c5ccccc5)C(=O)C4N3Nc3ccc([N+](=O)[O-])cc3)=C[C@H]1C2 (stereo not given in full)	1.55	-0.0209 (inactive)	0.287 (inactive)	2.09 (inactive)	3.71	-0.692 (inactive)	0.109	0.375	1.03	0.184
COc1ccc(CCNC(=O)[C@@]2(Sc3ccc(C)cc3)CC(=O)N(C3Cc4ccccc4C3)[C@@H]2c2ccc(CO)cc2I)cc1	0.789	0.534 (inactive)	-2.75 (inactive)	3.02 (inactive)	1.99	0.171 (inactive)	0.119	-1.37	-0.0239	-0.172
